Results on eight molecules are retold here after PubChem BioAssay (NCI).

Molecules are shown by their SMILES. This is part of a sample that, as a whole, favours compounds with a hit. Of some 83,000 tested, about 20% had one in any assay.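 The endpoint reported here, percent growth, reads 100 for growth as untreated, 0 for no net growth and -100 for all cells dead.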 A number with no mark means an inactive call. Calls of active or inactive are those of the source. How the source made its calls: active means growth percent below 10; inactive means the rest.

What all share (experiment): NCI-60 one-dose screen, 48 h (100 = growth as untreated, 0 = no growth, -100 = all killed)
In one experiment the test system is NCI-H23 lung. Particulars: 10 µM unless noted.
For the next experiment, the system named is NCI-H226 lung. Particulars: 10 µM unless noted.
The next experiment has as its system NCI-H322M lung. Particulars: 10 µM unless noted.
For the next experiment, the system named is HOP-62 NSCLC. Particulars: 10 µM unless noted.
In the next experiment the test system is NCI-H460 lung. The conditions noted are these: 10 µM unless noted.
A further experiment concerns HOP-92 NSCLC. Particulars: 10 µM.
In another experiment the test system is NCI-H522 lung. Particulars: 10 µM unless noted.
A further experiment has as its system A549/ATCC NSCLC. Particulars: 10 µM unless noted.
In a further experiment the test system is 786-0 renal. The conditions noted are these: 10 µM unless noted.
The subject of the next experiment is COLO 205 colon. The conditions noted are these: 10 µM unless noted.
Another experiment deals with DU-145 prostate. Particulars: 10 µM unless noted.
In another experiment the test system is K-562 leukemia. Particulars: 10 µM unless noted.
The test system of another experiment is MALME-3M melanoma. Particulars: 10 µM unless noted.
For the next experiment, the system named is MDA-MB-231 breast. The conditions noted are these: 10 µM unless noted.
The subject of another experiment is SF-268 CNS. Particulars: 10 µM unless noted.
The subject of another experiment is SF-295 CNS. The conditions noted are these: 10 µM unless noted.
A further experiment has as its system SF-539 CNS. The conditions noted are these: 10 µM unless noted.
For a further experiment, the system named is UACC-257 melanoma. The conditions noted are these: 10 µM unless noted.
In another experiment the test system is RXF 393 renal. Particulars: 10 µM unless noted.
The next experiment concerns M14 melanoma. The conditions noted are these: 10 µM unless noted.

On to `COc1ccc(NC(=O)CSc2nnc(-c3ccc4nc(-c5ccccc5)[nH]c4c3)o2)cc1`, for which the growth in the experiment with NCI-H23 lung is 96.3%; with NCI-H226 lung, 96.2%; with NCI-H322M lung it was 98%; in the experiment with HOP-62 NSCLC it was 101%; in the experiment on NCI-H460 lung it was 99.8%; in the experiment with HOP-92 NSCLC, 99.4%. For the same molecule, the growth in the experiment with NCI-H522 lung was 94.2%; in the experiment with A549/ATCC NSCLC it was 101%; with 786-0 renal it was 96.3%; in the experiment with COLO 205 colon, 108%; with DU-145 prostate it was 104%; with K-562 leukemia, 84.2%. Further, the growth with MALME-3M melanoma was 99.2%; in the experiment on MDA-MB-231 breast it was 97.1%; in the experiment with SF-268 CNS, 101%; in the experiment with SF-295 CNS it was 102%; with SF-539 CNS, 96.2%; in the experiment on UACC-257 melanoma, 106%.
Turning to `O=C1CCC(N2C(=O)c3ccc(NS(=O)(=O)c4ccccc4OC(F)(F)F)cc3C2=O)C(=O)N1` (stereo not given), the growth is 107% in the experiment with NCI-H23 lung; 44.7% in the experiment on NCI-H226 lung; 46.1% in the experiment with NCI-H322M lung; 6.09% (active) in the experiment with HOP-62 NSCLC; 115% with NCI-H460 lung; -2.41% (active) in the experiment on HOP-92 NSCLC. For the same molecule, the growth in the experiment on NCI-H522 lung is 69.3%; with A549/ATCC NSCLC it was 78.7%; with 786-0 renal it was 47.6%; with COLO 205 colon it was 20.5%; in the experiment on DU-145 prostate it was 108%; with K-562 leukemia it was 65.8%. The growth is 7.28% (active) in the experiment with MALME-3M melanoma; 6.46% (active) in the experiment on MDA-MB-231 breast; 43.2% in the experiment on SF-268 CNS; 56.9% in the experiment with SF-295 CNS; 79.7% in the experiment with SF-539 CNS; 107% in the experiment with UACC-257 melanoma.
Consider `O=C(c1ccc(O)cc1)[C@@H]1CN[C@@]2(C(=O)Nc3ccccc32)[C@H]1c1ccc(F)cc1`, for which the growth was 94.5% in the experiment with NCI-H23 lung; 96.2% in the experiment with NCI-H226 lung; 99.7% in the experiment with NCI-H322M lung; 99.5% with HOP-62 NSCLC; 111% in the experiment on NCI-H460 lung; 101% in the experiment with HOP-92 NSCLC. The growth in the experiment on NCI-H522 lung was 96.6%; in the experiment with A549/ATCC NSCLC, 108%; with 786-0 renal, 110%; in the experiment on COLO 205 colon, 116%; in the experiment with DU-145 prostate, 111%; with K-562 leukemia, 88%. Besides, the growth is 98.5% in the experiment on MALME-3M melanoma; 93.6% in the experiment on MDA-MB-231 breast; 97.7% in the experiment on SF-268 CNS; 101% in the experiment with SF-295 CNS; 93.7% in the experiment on SF-539 CNS; 114% in the experiment on UACC-257 melanoma.
With `COc1ccccc1-n1cc(C#N)c(N)c1C(=O)c1ccc(Cl)cc1`, the growth in the experiment on NCI-H23 lung is 90.8%; in the experiment with NCI-H226 lung, 97.7%; in the experiment on NCI-H322M lung, 103%; in the experiment with HOP-62 NSCLC it was 87.7%; in the experiment with NCI-H460 lung, 87.8%; in the experiment with HOP-92 NSCLC, 101%. For the same molecule, the growth is 22.4% with NCI-H522 lung; 94.6% in the experiment on A549/ATCC NSCLC; 104% in the experiment on 786-0 renal; 86.8% in the experiment with COLO 205 colon; 93.8% with DU-145 prostate; 20.8% in the experiment with K-562 leukemia. Also, the growth in the experiment with MALME-3M melanoma is 59.5%; with MDA-MB-231 breast, 68.2%; with SF-268 CNS, 85.2%; with SF-295 CNS, 78.8%; in the experiment on SF-539 CNS it was 91.8%; in the experiment with UACC-257 melanoma it was 87.5%.
With `Cn1ccnc1C(=O)/C=C/c1ccc(CNC(=O)c2ccc(F)cc2)cc1`, the growth in the experiment with NCI-H23 lung was 5.81% (active); in the experiment on NCI-H226 lung, 51.7%; in the experiment with NCI-H322M lung it was 29.7%; in the experiment with HOP-62 NSCLC, 41.6%; in the experiment with NCI-H460 lung it was -27.1% (active); in the experiment on HOP-92 NSCLC it was 62.3%. Further, the growth in the experiment on NCI-H522 lung is 24.3%; with A549/ATCC NSCLC, 27.6%; in the experiment on 786-0 renal, 21.9%; in the experiment on COLO 205 colon, 42.8%; with DU-145 prostate, 13.2%; with K-562 leukemia it was 11.3%. Besides, the growth with MALME-3M melanoma was 84%; in the experiment on MDA-MB-231 breast, 11%; in the experiment with SF-268 CNS, 9.43% (active); with SF-295 CNS, 49.1%; with SF-539 CNS, -20% (active); in the experiment on UACC-257 melanoma, 80.6%.
In the case of `CCN(CC)c1ccc2c(c1)Oc1nc(N)c(C#N)c(N)c1C2Sc1ccc(C)cc1` (stereo not given), the growth with NCI-H23 lung is -90% (active); in the experiment with NCI-H226 lung, -54.6% (active); with NCI-H322M lung, -92.7% (active); in the experiment on HOP-62 NSCLC, -71% (active); in the experiment on NCI-H460 lung it was -40.4% (active); in the experiment with HOP-92 NSCLC it was -93.9% (active). Besides, the growth in the experiment with NCI-H522 lung was -75.6% (active); with A549/ATCC NSCLC it was -56.9% (active); with 786-0 renal it was -92.6% (active); in the experiment on COLO 205 colon, -53.6% (active); with DU-145 prostate it was -95.5% (active); with K-562 leukemia it was 0.301% (active). In addition, the growth in the experiment with MALME-3M melanoma was -92.9% (active); in the experiment with MDA-MB-231 breast, -87.3% (active); in the experiment on SF-268 CNS, -52.7% (active); in the experiment on SF-295 CNS it was -93.3% (active); with SF-539 CNS, -97.8% (active); in the experiment with UACC-257 melanoma it was -74.2% (active).
Consider `CCc1cccc(NC(=O)CNc2cc(S(=O)(=O)N(C)C)cc(C)c2C)c1`, for which the growth with NCI-H23 lung is 81.4%; with NCI-H226 lung, 77%; in the experiment with NCI-H322M lung, 105%; with HOP-62 NSCLC, 73.8%; in the experiment on NCI-H460 lung, 102%; in the experiment with HOP-92 NSCLC, 72%. The growth in the experiment with A549/ATCC NSCLC is 85.2%; with 786-0 renal, 85.2%; in the experiment on COLO 205 colon it was 111%; in the experiment with DU-145 prostate, 80.3%; in the experiment on K-562 leukemia, 85%; in the experiment on MALME-3M melanoma, 106%. Besides, the growth was 78% with MDA-MB-231 breast; 37.7% with RXF 393 renal; 75% in the experiment on SF-268 CNS; 91.6% in the experiment on SF-295 CNS; 90.7% in the experiment with SF-539 CNS; 101% in the experiment with UACC-257 melanoma. In addition, in the experiment on M14 melanoma, the growth was 100%.
As to `CS(=O)(=O)Nc1cc(-c2ccc3ncc(C#N)c(NCc4ccccc4)c3c2)cnc1Cl`, the growth was 0.346% (active) in the experiment with NCI-H23 lung; -9.59% (active) with NCI-H226 lung; 16.5% with NCI-H322M lung; 2.7% (active) in the experiment with HOP-62 NSCLC; 3.01% (active) with NCI-H460 lung; -16.8% (active) in the experiment with HOP-92 NSCLC. Besides, the growth is 7.72% (active) with A549/ATCC NSCLC; 0.0627% (active) in the experiment with 786-0 renal; 6.54% (active) in the experiment on COLO 205 colon; 8.12% (active) in the experiment on DU-145 prostate; 9.74% (active) in the experiment with K-562 leukemia; -38.7% (active) with MALME-3M melanoma. Moreover, the growth was -51.8% (active) in the experiment with MDA-MB-231 breast; -46.6% (active) in the experiment on RXF 393 renal; -4.76% (active) in the experiment with SF-268 CNS; -32.3% (active) in the experiment on SF-295 CNS; -42.6% (active) in the experiment on SF-539 CNS; 1.36% (active) with UACC-257 melanoma.
